The full ranking holds about 18,000 sequences; the median of “log2 normalized intensity” is about 0.39, and the highest 2% start at about 6.6. Many of the other results were omitted from the sample, so the highest values are more common in it than they were.
The sequences below were run against T1, HNF4alpha2 (COS-7 nuclear extract) (Homo sapiens, UniProt P41235 1-474) (assay: protein-binding microarray; COS-7 nuclear extract on double-stranded Agilent 4x180k PBM; binding buffer, salt, pH and temperature not given in the material; high values mean tight binding). Settings: chain copies: 2; label: 3' end of strand 1 on the slide; dsDNA, one strand shown.
T1 sequence: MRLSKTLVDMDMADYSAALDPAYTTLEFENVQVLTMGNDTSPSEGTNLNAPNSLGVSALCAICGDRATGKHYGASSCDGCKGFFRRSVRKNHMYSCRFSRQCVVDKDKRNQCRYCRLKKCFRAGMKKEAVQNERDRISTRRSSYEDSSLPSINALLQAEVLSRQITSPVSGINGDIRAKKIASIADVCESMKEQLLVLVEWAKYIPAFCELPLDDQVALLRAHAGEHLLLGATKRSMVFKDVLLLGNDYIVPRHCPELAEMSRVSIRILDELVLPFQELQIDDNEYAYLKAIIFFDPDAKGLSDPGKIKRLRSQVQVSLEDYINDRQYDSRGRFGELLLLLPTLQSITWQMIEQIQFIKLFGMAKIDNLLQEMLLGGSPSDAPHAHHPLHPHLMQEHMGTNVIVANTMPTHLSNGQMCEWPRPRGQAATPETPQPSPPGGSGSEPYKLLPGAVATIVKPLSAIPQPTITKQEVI
Outline: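 A custom Agilent SurePrint G3 4x180k array, spotted in quadruplicate with ~44,000 test sequences as ~60-nt oligonucleotides made double-stranded, was incubated with nuclear extracts. The extracts came from COS-7 cells transiently transfected by CaPO4 with a human HNF4α isoform expression vector. Bound HNF4α was imaged on an Agilent G2565CA scanner at 2-µm resolution, and the binding signal was taken as Agilent software's background-corrected, normalized gProcessedSignal.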

Sequence | binding signal
CCTTTTTGGAATGTGTTTGCATGACTCATAGCCTAGGGAGATTAGAGTATCGGTCGA | 1.77 log2 normalized intensity
AATACGACCTTTGGACAGGGTGACGTCATTGCCTAGGGAGATTAGAGTATCGGTCGA | 6.27 log2 normalized intensity
CGCTCCCCGACCTCCTGCTGCAGCTCTGGGGCCTAGGGAGATTAGAGTATCGGTCGA | 0.0682 log2 normalized intensity
CAGCAACACTCTACTACTTGACCTTTGAAAGCCTAGGGAGATTAGAGTATCGGTCGA | 6.06 log2 normalized intensity
GGGCCCAGGGTTCTCTGTGACCTTTGGAAGGCCTAGGGAGATTAGAGTATCGGTCGA | 8.2 log2 normalized intensity
AGGGGCTGCTGGGAGTTGTAGTTTTTTGGGGCCTAGGGAGATTAGAGTATCGGTCGA | 1.54 log2 normalized intensity
AGTGTAAATATTTGAGGACACAAAGTGGACGCCTAGGGAGATTAGAGTATCGGTCGA | 2.09 log2 normalized intensity
CAGTGGTAACCACAGTACTGTCTTTTTGCCGCCTAGGGAGATTAGAGTATCGGTCGA | -0.854 log2 normalized intensity
GTCAAACCTTTGACCCTTTATAATCCCCTAGCCTAGGGAGATTAGAGTATCGGTCGA | 4.25 log2 normalized intensity
GTGGGCAAGTTATCTCGGGGTGGCATGTATGCCTAGGGAGATTAGAGTATCGGTCGA | 1.14 log2 normalized intensity
GACTGGAAGTTGCCCGAGCTGCCCTTTATCGCCTAGGGAGATTAGAGTATCGGTCGA | 2.47 log2 normalized intensity
AGATACAGGTCAGACCCTGGAATTCCAGAAGCCTAGGGAGATTAGAGTATCGGTCGA | -0.969 log2 normalized intensity
TTCTGCCCCTTGCTCCTGCTTGCTGGCTTTGCCTAGGGAGATTAGAGTATCGGTCGA | 1.2 log2 normalized intensity
AGGTACAAACATACTTAGGATTTTTGTGCCGCCTAGGGAGATTAGAGTATCGGTCGA | 0.442 log2 normalized intensity
CAGGGAGCCCTTATATCCACATGGGTCCAAGCCTAGGGAGATTAGAGTATCGGTCGA | 2.29 log2 normalized intensity
AAACTCTGAAGGCAAATTCTTAGAATTGCAGCCTAGGGAGATTAGAGTATCGGTCGA | -0.775 log2 normalized intensity
GAGTTTAGGCATTCTTAGACACAGTCTGAGGCCTAGGGAGATTAGAGTATCGGTCGA | -0.227 log2 normalized intensity
CTGGTTCTGCAAGGCAACTGACCTTTGGATGCCTAGGGAGATTAGAGTATCGGTCGA | 8.08 log2 normalized intensity
CCCACGTACATTGCACCCTCCAGGAGCCCCGCCTAGGGAGATTAGAGTATCGGTCGA | 2.07 log2 normalized intensity
CGCCCCCCAGCGGAAGTCCAGTGGTGTCTTGCCTAGGGAGATTAGAGTATCGGTCGA | 3.33 log2 normalized intensity
GACTGTCTTAGGAAAGAACAGGTCAAAGGTGCCTAGGGAGATTAGAGTATCGGTCGA | 3.91 log2 normalized intensity
GCCAACAACTAGGGCAAAGGTTAGCTTGGAGCCTAGGGAGATTAGAGTATCGGTCGA | 4.27 log2 normalized intensity

Sequence | binding signal
GATCCTCCCACTTCAGCCTCCCGAGTAGTTGCCTAGGGAGATTAGAGTATCGGTCGA | 2.81 log2 normalized intensity
CCTAAAATTGACCTTTGATCACTCATGGGCGCCTAGGGAGATTAGAGTATCGGTCGA | 8.21 log2 normalized intensity
CTGGCAAAGCCATGAAGCAATTCTGAGCCCGCCTAGGGAGATTAGAGTATCGGTCGA | -0.972 log2 normalized intensity
TGGACTTTGAACCTCTCTTCTTTTTCGTCTGCCTAGGGAGATTAGAGTATCGGTCGA | 6.71 log2 normalized intensity
TTTTCCACCCTCCCCTCCCCCTCCTCCCCTGCCTAGGGAGATTAGAGTATCGGTCGA | 7.13 log2 normalized intensity
GTGCTATCTCAGCTCACTGTAACCTTTGCCGCCTAGGGAGATTAGAGTATCGGTCGA | 3.93 log2 normalized intensity
TGCTTGGAATGCTATTTGCATTGACACAACGCCTAGGGAGATTAGAGTATCGGTCGA | 0.296 log2 normalized intensity
AGGAATGAGACATGAATCCATCCCACCTCAGCCTAGGGAGATTAGAGTATCGGTCGA | -0.775 log2 normalized intensity
CCCCTTCTTAACATCAGAAGTTGGACTTTGGCCTAGGGAGATTAGAGTATCGGTCGA | 7.59 log2 normalized intensity
TCAGAGCAGGTGAACGACTTGACAAAGGTCGCCTAGGGAGATTAGAGTATCGGTCGA | 3.22 log2 normalized intensity
GGGGACCTTTGGCCTTTACCTGTTACTTATGCCTAGGGAGATTAGAGTATCGGTCGA | 3.57 log2 normalized intensity
CAGGACTGCGTAACTTACAGTGCACTTTGAGCCTAGGGAGATTAGAGTATCGGTCGA | 4.9 log2 normalized intensity
CACCACTAGGAAACTGACCTTTGCTCATGAGCCTAGGGAGATTAGAGTATCGGTCGA | 6.73 log2 normalized intensity
AGAGGACAGAAGAAGGAAAAGGCCTGACCTGCCTAGGGAGATTAGAGTATCGGTCGA | -0.388 log2 normalized intensity
CTCTCAACTCAGTGAGGGCTATTGACAAAGGCCTAGGGAGATTAGAGTATCGGTCGA | -0.637 log2 normalized intensity
CCTCCAGGCCCCAGCCACGCCCTCTAACCCGCCTAGGGAGATTAGAGTATCGGTCGA | 2.92 log2 normalized intensity
CAAATAAACCTTTGACCAATTGACCCTATCGCCTAGGGAGATTAGAGTATCGGTCGA | 3.78 log2 normalized intensity
ACATCAGAAGTTGGACTTTGTACATTCCAAGCCTAGGGAGATTAGAGTATCGGTCGA | 7.69 log2 normalized intensity
GCAGTTTAGAGAAAGGGTCAAAGGTTAAGCGCCTAGGGAGATTAGAGTATCGGTCGA | 8.4 log2 normalized intensity
TTCGGTGCTGACCTTTGTTCACATTTGTGCGCCTAGGGAGATTAGAGTATCGGTCGA | 5.06 log2 normalized intensity
CTTTGTATAAGCCGTGCAAAGTTCATCCCTGCCTAGGGAGATTAGAGTATCGGTCGA | 3.24 log2 normalized intensity

Source: article PMC10726135, “HNF4α isoforms regulate the circadian balance between carbohydrate and lipid metabolism in the liver”
